MCF10A rerep: A quantitative high throughput screen for small molecules that induce DNA re-replication in MCF 10a normal breast cells | AID 624296, 2012 | actives 2.9% (n = 350,000) | Potency, µM (top dose mostly 46.1 µM), for the others: at the top dose activity, positive = re-replication, most hits filed as activators | MCF 10A DNA re-replication, Hoechst nuclear intensity, 48 h; note: % of control where 0% means no effect; nearly all actives have a fitted effect of over 50% in size
SW480 rereplic: A quantitative high throughput screen for small molecules that induce DNA re-replication in SW480 colon adenocarcinoma cells; Potency, µM (top dose mostly 46.1 µM), for inactives: top-dose re-replication activation, hits mostly activators; SW480 DNA re-replication, Hoechst DNA content imaging, 48 h; actives 1.8% (n = 340,000); note: % of control where 0% means no effect; nearly all actives have a fitted effect of over 55% in size
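250 cells/well; 23 nL cpd via pin tool; 48 hr, 37 C, 5% CO2; Hoechst 40 min; imager read of total nuclear intensity, ex 405/em 500-530 nm.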
PINK1 expr mod: A Quantitative High throughput Screen to Identify Chemical Modulators of PINK1 Expression; Potency, µM (titrated, usually from 76.6 µM), for the others: at the highest dose activation (PINK1 increase), actives largely listed as activators; AID 624263, 2012; PINK1 immunofluorescence, high-content cytometry, 24 h; actives 0.2% (n = 410,000); active = well fitted activation curve with a large enough effect; inconclusive = small, poorly fitted or top-dose-only effect; cell line not stated here; note: % of control where 0% means no effect; nearly all actives have a fitted effect of over 65% in size
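Compound titrations (5 concentrations, 24 h) on a stable cell line; DMSO and CCCP controls. Endpoint: fixed-cell PINK1 immunofluorescence with mitochondrial, cell and nuclear markers, scanned by microplate cytometer.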
PTAP TSG101 blk: qHTS Assay for Iinhibitors of HIV-1 Budding by Blocking the Interaction of PTAP/TSG101; Tumor susceptibility gene 101 protein (Homo sapiens), Q99816; Fluorescence polarization, FITC-PTAP peptide / Tsg101 binding; Potency, µM (titrated, usually from 115 µM), for the others: at the top dose activity change, negative = inhibition, most hits filed as inhibitors; 340,000 tested, under 10 active; active = well fitted inhibition curve with a large enough effect in the main read-out, with a control signal flat, not every such curve was filed as active; inconclusive = small, poorly fitted or top-dose-only effect, or effect the other way, or a change in a side signal; inactive = no such curve, though single readings can be large or run the other way; note: % of control where 0% means no effect
Target sequence (Q99816 whole entry, looked up): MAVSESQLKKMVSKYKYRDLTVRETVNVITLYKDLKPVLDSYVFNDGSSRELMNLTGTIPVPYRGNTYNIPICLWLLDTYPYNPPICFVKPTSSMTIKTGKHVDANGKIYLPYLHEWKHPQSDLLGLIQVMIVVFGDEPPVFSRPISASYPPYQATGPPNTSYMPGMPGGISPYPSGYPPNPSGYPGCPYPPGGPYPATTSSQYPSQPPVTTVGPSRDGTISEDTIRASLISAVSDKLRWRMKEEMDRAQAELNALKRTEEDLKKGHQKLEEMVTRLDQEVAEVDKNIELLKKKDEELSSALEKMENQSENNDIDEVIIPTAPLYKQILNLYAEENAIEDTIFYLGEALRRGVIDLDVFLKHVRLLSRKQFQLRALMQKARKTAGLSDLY
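Fluorescence anisotropy tracks displacement of a FITC-tagged PTAP peptide (50 nM) from the Tsg101 binding domain (10 uM), following a 20 min room-temperature incubation at pH 7.5.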
KB-3-1 tox: qHTS assay for MDR1-selective chemotherapeutics: Primary screen using the parental adenocarcinoma cell KB-3-1 | KB-3-1 viability, CellTiter-Glo ATP luminescence, 72 h | Potency, µM (series often up to 46.1 µM), usual class: cytotoxic | actives 1.4% (n = 400,000) | AID 1347075, 2019; note: % is set by controls: 0 for no effect and ±100 for the full control effect; nearly all actives have a fitted effect of over 60% in size
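Cells are dispensed, compounds pinned in, plates held at 37 °C for 72 h, then CellTiter-Glo is added and luminescence read after 10 minutes. Cell line: parental KB-3-1 in phenol-red-free DMEM, 10% FBS.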
KB-V1 MDR tox: qHTS assay for MDR1-selective chemotherapeutics: Primary screen using the drug-selected MDR subline cells KB-V1; KB-V1 MDR cells viability, CellTiter-Glo, 72 h; Potency, µM (series often up to 46.1 µM), hits mostly cytotoxic; actives 3.4% (n = 400,000); note: % is set by controls: 0 for no effect and ±100 for the full control effect; nearly all actives have a fitted effect of over 60% in size
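In this primary screen, KB-V1 cells overexpressing P-gp are incubated with library compounds (lowest to highest concentration) for 72 h at 37 degrees C before a luminescent ATP viability read.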
Numbers without * were called inactive; i = inactive; ? = inconclusive; · = no result given; [ ] = dose if it differs, or a comment. Sampled rows, rich in hits. Any-hit rate of the full collection: about 6.8%. Unless noted, calls come from the whole dose curve; as a rule, active = well fitted curve in the direction sought with a large enough effect; inconclusive = small, poorly fitted or top-dose-only effect, or another doubt; inactive = no such curve, though single readings can be large; an effect the other way counts as inactive or inconclusive. Potency is the fitted concentration of half-maximal effect.

SMILES	MCF10A rerep	SW480 rereplic	PINK1 expr mod	PTAP TSG101 blk	KB-3-1 tox	KB-V1 MDR tox
CCCCn1c(=O)[nH]c(=O)c2c1nc(COC(=O)c1c(C)noc1C)n2CCC	4%	-2%	-5%	-1%	i	4.1µM*
CCOC(=O)N1C(=O)[C@](CC)(c2ccccc2)N1C(=O)OCC	16µM*	?	5%	·	i	i
O=C(COc1ccc(Cl)cc1Cl)N1CCCCCC1	8%	3%	-3%[38.3 µM]	-5%	i	21µM*
COc1ccc(OC)c(Nc2ncc3c(n2)CCN(Cc2cc(OC)c(OC)c(OC)c2)C3)c1	·	·	4%	·	i	i
Cc1ccccc1NC(=O)CSc1nc2c(oc3ccccc32)c(=O)n1-c1ccccc1F	·	·	1%	·	i	i
O=C(c1ccccc1OCc1ccccc1Br)N1CCN(c2ncccn2)CC1	?	?	?	-9%	?	6.5µM*
O=C(Nc1nc2ccccc2[nH]1)c1ccc(Cl)c(S(=O)(=O)N2CCCC2)c1	?	?	0%	1%	?	15µM*
N=c1c(C(=O)NC2CCCC2)cc2c(=O)n3ccccc3nc2n1CC1CCCO1 (stereo not drawn)	?	?	1%	-3%	?	i
CN(C)c1ccc(CNC(=O)C2(C)Cc3c(-c4ccccc4)ccnc3O2)cc1 (stereo not drawn)	·	·	5%	·	?	?
CCCCn1nnnc1C(c1ccccc1)N1CCN(CC)CC1 (stereo not drawn)	·	·	-1%	·	i	?
O=C(c1cccc(F)c1)N1CCN(c2cc(N3CCCCC3)c(F)cc2[N+](=O)[O-])CC1	?	-2%	2%[38.3 µM]	-4%	?	18µM*
CC(=O)NCCc1nc2ccccc2n1CCCCOc1ccc(Cl)cc1	·	·	7%	·	i	i
Cc1nc2sc(C)c(C)n2c(=O)c1S(=O)(=O)N1CCN(c2ccccc2F)CC1	·	·	0%	·	i	i
N#Cc1ccc(Oc2ccc(-c3nc4ccccc4nc3-c3ccccc3)cc2)cc1C#N	11%	-15%	7%	-1%	i	21µM*
CC(=O)Nc1ccc(NC(=O)c2nc(S(=O)(=O)Cc3cccc(C)c3)ncc2Cl)cc1	18%	?	-1%	11%	5.2µM*	?
CCN(Cc1ccccc1)C(=O)Cn1c(=O)n(-c2ccc(C)c(C)c2)c(=O)c2c(C)c(C)sc21	·	·	1%	·	i	?
COc1ccc(-c2cc(C(F)(F)F)c(C#N)c(=O)[nH]2)cc1	18µM*	18%	0%	-1%	i	i
N#C/C(=C\c1ccccn1)c1nc2ccccc2s1	15µM*	16µM*	?	?	i	?
O=C(NCCCN1CCN(c2cccc(Cl)c2)CC1)C1(S(=O)(=O)c2ccc(Cl)cc2)CC1	?	?	-1%	-11%	?	i
N#Cc1cc(C#N)c(SCC(=O)N2CC(=O)Nc3ccccc32)nc1N	6%	-3%	18%	11%	?	i
CC(C)CC(=O)NC(c1ccccc1Cl)c1c(O)ccc2ccccc12 (stereo not drawn)	?	?	?	-1%	?	21µM*
COC(=O)c1cn(C(=O)c2ccccc2Cl)c2ccccc12	?	3%	5%	?	?	i
Cc1nnc(C)n1/N=C/c1c(O)ccc2ccccc12	-1%	-2%	0%	2%	i	?
COc1ccc(CN2C(=O)CCC2(C)C(=O)NC2CCCCCC2)cc1 (stereo not drawn)	17%	-3%	-7%[38.3 µM]	-6%	i	15µM*
O=C(COc1ccccc1-c1ccccc1)N/N=C/c1ccc2ccccc2c1	?	1.3µM*	27%	0%	1.3µM*	?
SMILES	MCF10A rerep	SW480 rereplic	PINK1 expr mod	PTAP TSG101 blk	KB-3-1 tox	KB-V1 MDR tox
Cc1ccc(-c2nc(CS(=O)CC(=O)N3CCN(c4ccc(Cl)cc4)CC3)c(C)o2)cc1 (stereo not drawn)	·	·	-1%	·	?	i
COC(=O)c1cc(OC)c(OC)cc1NCC(=O)Nc1ccc(OC)c(OC)c1	9%	-120%	7%	1%	i	?
O=C(Nc1ccc(Cl)cc1F)c1cc(S(=O)(=O)NCc2ccc3c(c2)OCO3)ccc1F	·	·	5%	·	·	·
COC(=O)c1ccc2c(=O)n(CCCCCC(=O)N3CCN(c4cc(Cl)ccc4C)CC3)c(=O)[nH]c2c1	·	·	1%	·	i	i
Cc1ccc2cccc(NC(=S)NC(=O)c3ccccc3)c2n1	?	16µM*	2%	-3%	i	?
CCCc1ccc(-c2cc(C(=O)N3CCN(c4ccccn4)CC3)c3ccccc3n2)cc1	?	?	4%	-13%	?	?
Cc1cccc(Nc2nnc(SC/C(O)=C(\C#N)c3nc4ccccc4[nH]3)s2)c1C	13µM*	?	1%	0%	i	i
COc1ccc(C(=O)c2c(-c3ccc(OC)cc3)oc3ccccc23)cc1	?	6%	2%	-1%	i	i
Cc1ccccc1OCc1nnc(SCC(=O)Nc2ccc3c(c2)oc2ccccc23)n1C	2%	6%	13µM*	-1%	i	i
Cc1ccn2c(Nc3ccc4c(c3)OCO4)c(-c3ccc(N(C)C)cc3)nc2c1	·	·	1%	·	i	i
CCOc1cc(C(=O)Nc2cnccn2)cc(OCC)c1OCC	?	?	14µM*	-6%	i	?
C=CCn1cnc2c(c1=O)c1nc3ccccc3nc1n2/N=C/c1ccccn1	5%	8%	-4%[38.3 µM]	·	i	?
O=C(Nc1ccc(C(F)(F)F)cc1)c1cc(S(=O)(=O)NC2CCCCC2)ccc1F	·	·	30%	·	i	?
Cc1cc(NC(=O)c2cncc(Br)c2)ccc1NC(=O)c1cc2ccccc2o1	2.9µM*	?	2%	-1%	?	?

High-throughput results as filed in PubChem BioAssay.
